Apoferritin bind = candidate novel general anesthetic via apoferritin binding | P02791 | apoferritin/1-aminoanthracene competitive binding, fluorescence | Potency, µM (doses to about 77.5 µM), inactives show at the top dose activity change, negative = displacement, most hits filed as inhibitors | 350,000 tested, 0.074% active | AID 485281; also: potency is read from the fitted curve at half-maximal effect; % is scaled to controls: 0 for no effect and ±100 for the full control effect; nearly all actives have a fitted effect of over 20% in size
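Horse-spleen apoferritin (10 uM) was mixed with 50% saturated 1-aminoanthracene in PBS, exposed to compounds for 10 min at room temperature, and read for fluorescence (ex 380 nm, em 535 nm). Competitive displacement was fitted with a four-parameter Hill equation.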
TexasRed fluor = alters Texas Red total fluorescence, flagging assay interference | 280,000 tested, 0.29% active | TRb/SRC2 Texas Red total fluorescence interference | AID 1479 | Potency, µM (top dose mostly 106 µM), inactives show at the highest dose fluorescence change, negative = quenching; active = well fitted curve in either direction with a large enough effect; inconclusive = small, poorly fitted or top-dose-only effect; also: potency is read from the fitted curve at half-maximal effect; % is scaled to controls: 0 for no effect and ±100 for the full control effect
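Human TRβ ligand-binding domain (0.6 uM) and Texas Red SRC2 peptide (20 nM) in Tris buffer with 1 uM T3 and 5% DMSO were incubated with pinned compound for 5 hr at ambient temperature. Total fluorescence was computed as S + 2P (555/632 nm).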
ERG-DNA inh = blocks human ERG Ets domain binding to DNA | AID 624246 | P11308 | Potency, µM (highest dose often 76.9 µM), for the others: top-dose FP activity, negative = inhibition, hits mostly inhibitors | 370,000 tested, 0.028% active | fluorescence polarization, His-ERG Ets domain / labelled DNA; active = well fitted inhibition curve with a large enough effect in the polarisation, with a control signal flat; inconclusive = small, poorly fitted or top-dose-only effect, or effect the other way, or a change in a side signal; inactive = no such curve, though single readings can be large or run the other way; the % refers to the polarisation;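 also: polarization taken with two DNA probes labelled with fluorescein and Texas red; potency is read from the fitted curve at half-maximal effect; % of control where 0% means no effect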
Target sequence (P11308 whole entry, looked up, the tested form may be a part): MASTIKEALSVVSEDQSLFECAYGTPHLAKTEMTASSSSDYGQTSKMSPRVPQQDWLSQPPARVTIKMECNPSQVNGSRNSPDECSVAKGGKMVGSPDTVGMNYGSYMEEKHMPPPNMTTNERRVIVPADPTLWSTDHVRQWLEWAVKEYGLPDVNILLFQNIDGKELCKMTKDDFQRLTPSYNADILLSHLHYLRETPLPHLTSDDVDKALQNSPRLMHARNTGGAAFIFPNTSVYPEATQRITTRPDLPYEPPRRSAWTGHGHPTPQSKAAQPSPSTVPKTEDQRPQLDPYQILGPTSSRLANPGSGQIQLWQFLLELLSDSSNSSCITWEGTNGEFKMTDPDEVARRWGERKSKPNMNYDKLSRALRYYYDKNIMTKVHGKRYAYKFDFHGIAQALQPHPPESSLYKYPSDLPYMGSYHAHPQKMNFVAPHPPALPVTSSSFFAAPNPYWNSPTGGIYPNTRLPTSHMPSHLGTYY
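His-tagged ERG Ets domain (1 uM in the protein solution; 300mM KCl, 50mM Tris-HCl, 1mM EDTA, 1mM DTT, pH 7.5) received compound, then a probe mix of 5 nM fluorescein-DNA and 100nM Texas-615-DNA. Fluorescence polarization was read for both dyes.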
RGS12 GoLoco inh-1 = RGS12 GoLoco-Gai1 interaction inhibition; P63096; Potency, µM (titrated, usually from 61.6 µM), without a hit: top-dose activity, negative = inhibition, most hits filed as inhibitors; 230,000 tested, 0.44% active; AID 880; Gai1:RGS12 GoLoco peptide FP, rhodamine, 10 min; active = well fitted inhibition curve with a large enough effect, not every such curve was filed as active; inactive = no such curve, though single readings can be large or run the other way; also: potency is read from the fitted curve at half-maximal effect; % is scaled to controls: 0 for no effect and ±100 for the full control effect; nearly all actives have a fitted effect of over 30% in size
Target sequence (P63096 whole entry, looked up): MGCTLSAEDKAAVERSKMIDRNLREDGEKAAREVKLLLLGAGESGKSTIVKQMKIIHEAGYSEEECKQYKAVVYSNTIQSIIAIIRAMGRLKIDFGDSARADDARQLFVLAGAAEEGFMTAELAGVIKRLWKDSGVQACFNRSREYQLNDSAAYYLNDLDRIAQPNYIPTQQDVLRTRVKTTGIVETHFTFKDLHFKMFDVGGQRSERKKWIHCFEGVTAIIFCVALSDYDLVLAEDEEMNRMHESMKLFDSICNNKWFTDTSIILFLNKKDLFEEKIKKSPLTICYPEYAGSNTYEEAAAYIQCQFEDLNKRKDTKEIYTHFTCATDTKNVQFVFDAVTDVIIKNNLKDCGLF
TRb SRC2 PPI = TRbeta-SRC2 interaction inhibition. Potency, µM (series often up to 106 µM), without a hit: at the highest dose activity change, negative = inhibition, usual class: inhibitors. TRbeta-SRC2 peptide binding, fluorescence polarization; receptor liganded with 1 µM T3. P10828. 280,000 tested, 0.065% active. AID 1469;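 also: potency is read from the fitted curve at half-maximal effect; plate controls were bound peptide for no effect and peptide without receptor for full effect; nearly all actives have a fitted effect of over 50% in size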
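Polarization signal, normalized between peptide-alone and full complex controls, measured compound effects on T3-liganded human TRb LBD (0.6 uM) binding 20 nM Texas Red SRC2 peptide after 5 hr.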
RGS12 GoLoco inh-2 = RGS12 (human) GoLoco motif inhibition, red FP; shares compounds with RGS12 GoLoco inh-1; Gai1/rhodamine-RGS12 GoLoco peptide fluorescence polarization; Potency, µM (highest dose often 57.1 µM), for inactives: at the highest dose activity, negative = inhibition, usual class: inhibitors; 110 tested, 50% active
* = called active by the depositor; [ ] = dose if it differs, or a comment. This is a sample that favours compounds with a hit; in the whole collection about 0.44% have one here. Unless noted, calls follow the shape of the dose curve; as a rule, active = well fitted curve in the direction sought with a large enough effect; inconclusive = small, poorly fitted or top-dose-only effect, or another doubt; inactive = no such curve, though single readings can be large; an effect the other way counts as inactive or inconclusive.

How did Cc1cnc(CNc2ccnc(-c3c(C)noc3C)n2)cn1 do in these assays?
RGS12 GoLoco inh-1: -14.4%

What do the screens show for `COc1nc(NC23CC4CC(CC(C4)C2)C3)nc(OC)n1`?
Apoferritin bind: 7.08µM*; TexasRed fluor: -1.2%; ERG-DNA inh: -1.7%; RGS12 GoLoco inh-1: 4.9%; TRb SRC2 PPI: 5.9%

What do the screens show for `OC[C@H]1OC(O)(CN2CCOCC2)[C@H](O)[C@@H]1O` (some centres undefined)?
Apoferritin bind: -3.6%; TexasRed fluor: 1.5%; TRb SRC2 PPI: 0.1%

How did C#Cc1ccc2c(c1)C(=O)N(C)Cc1c(C(=O)OCCCOC(=O)c3ncn4c3CN(C)C(=O)c3cc(C#C)ccc3-4)ncn1-2 do in these assays?
Apoferritin bind: 2.2%; TexasRed fluor: -11.4%; TRb SRC2 PPI: 2.5%

What do the screens show for `CCOc1ccc(/C=C/C(=O)Nc2ccc(C(N)=O)cc2)cc1OC`?
Apoferritin bind: 9.8%; TexasRed fluor: 1.0%; RGS12 GoLoco inh-1: 7.6%; TRb SRC2 PPI: -26.2%

Results for NC(=[SH+])N=N/C=C1/C=CC=CN1.O=S(=O)(O)O.[Fe] ?
RGS12 GoLoco inh-1: 1.1%[14.2 µM]

What do the screens show for `Nc1ccc(N2CCCCCC2)cc1`?
Apoferritin bind: -18.6%; TexasRed fluor: 24.8%; RGS12 GoLoco inh-1: -9.9%; TRb SRC2 PPI: 44.7µM*

What do the screens show for `CCn1c(CSc2nnc(-c3cccnc3)n2-c2ccccc2C)nc2cc(C(=O)O)ccc21`?
Apoferritin bind: 5.1%; TexasRed fluor: 39.8µM*[fluorescent]; RGS12 GoLoco inh-1: 3.16µM*; TRb SRC2 PPI: 11.2µM*

What do the screens show for `C=COC(=O)/C=C/C`?
Apoferritin bind: 6.7%; TexasRed fluor: 0.2%; TRb SRC2 PPI: -9.6%

What do the screens show for `Cn1c(=O)c(NC2CCCCC2)c2c3c(cccc31)C(=O)c1ccccc1-2`?
Apoferritin bind: -1.8%; TexasRed fluor: 3.7%; ERG-DNA inh: 4.8%; RGS12 GoLoco inh-1: 0.794µM*; TRb SRC2 PPI: 3.1%

How did Cc1cc(NC(=O)Cn2c(=O)nc(-c3ccccc3F)c3cc(Cl)ccc32)ccc1Br do in these assays?
Apoferritin bind: -7.4%; TexasRed fluor: 0.0355µM*[quencher]; ERG-DNA inh: 0.9%; TRb SRC2 PPI: -26.4%[53 µM]

How did O=C1C=CC2=C3c4cc(O)c(O)cc4C[C@]3(O)COC2=C1 do in these assays?
Apoferritin bind: 36.2%; TexasRed fluor: 8.7%; RGS12 GoLoco inh-1: 0.251µM*; TRb SRC2 PPI: -7.3%

How did CN=c1nc(-c2ccccc2)n(-c2ccccc2)s1 do in these assays?
TexasRed fluor: 2.2%; ERG-DNA inh: -8.5%; RGS12 GoLoco inh-1: 5.01µM*; TRb SRC2 PPI: 3.3%

What do the screens show for `CCC(CC)C(=O)NCc1ccc2c(c1)cc(C)n2C`?
Apoferritin bind: -10.2%; TexasRed fluor: -2.0%; ERG-DNA inh: -6.1%; RGS12 GoLoco inh-1: -0.4%; TRb SRC2 PPI: -2.8%

How did O=C(CSc1ccccc1Cl)c1ccco1 do in these assays?
Apoferritin bind: 25.1µM*; TexasRed fluor: -2.2%; ERG-DNA inh: 0.0%; RGS12 GoLoco inh-1: 1.0%; TRb SRC2 PPI: 4.0%

Results for O=C(CCC(=O)c1ccc(Cl)cc1)OCC(=O)c1ccccc1 ?
Apoferritin bind: 12.6µM*; TexasRed fluor: 1.4%; ERG-DNA inh: -0.3%; RGS12 GoLoco inh-1: 2.6%; TRb SRC2 PPI: 17.6%

How did CCCCn1c(=O)[nH]c2nc3cc(N)ccc3nc2c1=O do in these assays?
Apoferritin bind: 270.9%; TexasRed fluor: 2.3%; ERG-DNA inh: inconclusive; RGS12 GoLoco inh-1: 12.6µM*; TRb SRC2 PPI: 5.7%; RGS12 GoLoco inh-2: 8.91µM*

How did CCN1C(c2ccccc2)=C(c2ccccc2)S/C1=C/C=C1\SC(=S)N(C)C1=O do in these assays?
Apoferritin bind: -11.0%; TexasRed fluor: 17.8µM*[fluorescent]; ERG-DNA inh: inconclusive; RGS12 GoLoco inh-1: 10.6%; TRb SRC2 PPI: inconclusive

Results for Cc1ccc(C(=O)c2cn(Cc3ccc(Cl)cc3)c3nc(C)ccc3c2=O)cc1 ?
Apoferritin bind: inconclusive; TexasRed fluor: 4.2%; ERG-DNA inh: -10.0%; TRb SRC2 PPI: -0.3%

Results for COCCNC(=O)C1CCN(C(=O)c2cc3sccc3n2Cc2ccc(Cl)cc2)CC1 ?
Apoferritin bind: -7.5%; TexasRed fluor: 28.2µM*[quencher]; ERG-DNA inh: 2.0%; TRb SRC2 PPI: -6.3%

What do the screens show for `C/C=C1\COC(C(=O)NC)(C(F)(F)F)C=C1C=C1CCCCC1` (centres undefined)?
Apoferritin bind: -17.8%; TexasRed fluor: 0.9%; TRb SRC2 PPI: -4.8%

Results for Cc1ccc2cc3c(N)c4c(C)ccc(C)c4nc3nc2c1 ?
Apoferritin bind: -11.7%; TexasRed fluor: -1.4%; ERG-DNA inh: -7.8%; RGS12 GoLoco inh-1: 17.8µM*; TRb SRC2 PPI: -1.3%

How did CCOc1ccc(NC(=O)OC(C)C)cc1OCC do in these assays?
TexasRed fluor: -1.6%[201 µM]; TRb SRC2 PPI: 2.5%[201 µM]

What do the screens show for `CCn1cnc2cc(NCc3ccccc3Cl)ccc21`?
Apoferritin bind: -15.7%; ERG-DNA inh: 0.7%

How did CCCC(=O)NCCc1c(I)[nH]c2ccc(OC)cc12 do in these assays?
Apoferritin bind: -12.1%; TexasRed fluor: -3.8%; RGS12 GoLoco inh-1: -15.2%; TRb SRC2 PPI: -4.7%

Results for Cc1cc2cc(CNC(=O)c3ccc(S(=O)(=O)N4CCCC4)cc3)ccc2n1C ?
Apoferritin bind: inconclusive; TexasRed fluor: 44.7µM*[fluorescent]; ERG-DNA inh: inconclusive; RGS12 GoLoco inh-1: -84.0%; TRb SRC2 PPI: 35.5µM*

Results for COC(=O)c1ccc(/C=N/OCC(=O)NC2CCCCCCC2)cc1 ?
Apoferritin bind: 7.94µM*; TexasRed fluor: -0.7%; ERG-DNA inh: -1.6%; RGS12 GoLoco inh-1: 4.0%; TRb SRC2 PPI: -4.6%

What do the screens show for `COC(=O)c1cc2sc(Cl)cc2n1Cc1nc(-c2ccccc2F)oc1C`?
Apoferritin bind: 7.3%; TexasRed fluor: 25.1µM*[quencher]; ERG-DNA inh: -1.9%; TRb SRC2 PPI: -14.9%

What do the screens show for `Nc1ccc2nc3c(=O)n(CCc4ccccc4)c(=O)[nH]c3nc2c1`?
Apoferritin bind: 109.8%; TexasRed fluor: -9.3%; ERG-DNA inh: inconclusive; RGS12 GoLoco inh-1: 17.8µM*; TRb SRC2 PPI: -6.0%; RGS12 GoLoco inh-2: 12.6µM*

What do the screens show for `Cc1ccc(C)c(NC(=O)CN(CCc2ccccc2)S(=O)(=O)c2ccccc2)c1`?
Apoferritin bind: 45.0%; TexasRed fluor: 1.6%; ERG-DNA inh: 8.1%; TRb SRC2 PPI: -1.6%
